Laboratory results: the supplement of paper PMC10338343
± gives the standard deviation.

What was measured:
[1] = system: MILI (PIWIL2) piRISC loaded with L1MC piRNA (26 nt); assay: pre-steady-state target cleavage rate (min^-1); guide: L1MC piRNA 5'p-UAACUAAAUACUAUGCAAGCUGUAGG; higher = faster piRNA-guided slicing of the target
Outline: (§1)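 A transcribed, DNA-blocked target RNA library (0.1 nM) and 1 nM active affinity-purified piRISC bearing one synthetic guide were incubated in HEPES–potassium acetate buffer at 33 °C for 0–8 or 0–960 min, either with or without 500 nM GTSF1 partner protein. Uncleaved targets were sequenced, normalised to depth and to weakly complementary targets, and pooled over three trials, with k3 capped at 0.0001 min^-1. The pre-steady-state cleavage rate was derived with a burst-and-steady-state fit.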

[2] = system: EfPiwi piRISC loaded with L1MC piRNA (26 nt); assay: pre-steady-state target cleavage rate (min^-1); auxiliary factor: 500 nM Ephydatia muelleri Gtsf1; guide: L1MC piRNA 5'p-UAACUAAAUACUAUGCAAGCUGUAGG; MIWI and MILI are mouse PIWI proteins and EfPiwi is from a freshwater sponge; tags in brackets are library labels; higher = faster piRNA-guided slicing of the target
Outline: as §1

[3] = auxiliary factor: 500 nM mouse GTSF1
[4] = auxiliary factor: none (no GTSF1)

Sequence | pre-steady-state target cleavage rate [1, 3] | pre-steady-state target cleavage rate [1, 4] | pre-steady-state target cleavage rate [2]
UCCUGUUACAGCUUGCAUAGUAUUUAGUUA | 0.328 ± 0.018 | 0.0102 ± 0.0034 | 0.231 ± 0.07
UCCUCGCUACAGCUUGCAUAGUAUUUAGUUA | 0.276 ± 0.02 | 0.00839 ± 0.0032 | 0.0505 ± 0.017
UCCUGGAACAGCUUGCAUAGUAUUUAGUUU [g2:g23:cont:t1U] | 0.278 ± 0.02 | 0.0155 ± 0.0044 | 0.0156 ± 0.0055
UCCUGGAACAGGUUGCAUACUAUUUAGUUA | 0.0491 ± 0.0087 | 0.00363 ± 0.002 | 0.00367 ± 0.0017
UCCUCGAACAGCUUGCAUAGUAUUUAGUAA | 0.242 ± 0.015 | 0.00453 ± 0.0022 | 0.0173 ± 0.0064
UCCUGGAUGUCCUCUGCAUAGUAUUUAGUUA | 0.0405 ± 0.0082 | 0.00562 ± 0.0033 | 0.00412 ± 0.003
UCCUGGAACAGCUUGUAUAGUAUUUAGUUA | 0.323 ± 0.017 | 0.00685 ± 0.0022 | 0.0686 ± 0.013
UCCUGGAUGUGCUCUGCAUAGUAUUUAGUUA | 0.137 ± 0.015 | 0.0108 ± 0.0039 | 0.00925 ± 0.0031
UCCUGGAUGAGCUUGGAUAGUAAUUAGUUA | 0.1 ± 0.02 | 0.00311 ± 0.0026 | 0.00302 ± 0.0021
UCCUGGAUCAGCUUGCAUAGUAUUUAGUUU [g2:g22:cont:t1U] | 0.357 ± 0.019 | 0.0189 ± 0.0043 | 0.121 ± 0.025
UCCUGGAUGUGCUUGCAUAGUAUGUUAGUUA | 0.0646 ± 0.012 | 0.00452 ± 0.0032 | 0.00406 ± 0.0038
UCCUGGAACAGCUUCCAUUGUAUUUAGUUA | 0.11 ± 0.019 | 0.00471 ± 0.0022 | 0.00345 ± 0.0017
UCCUGGUACCAGCUUGCAUAGUAUUUAGUUA | 0.276 ± 0.043 | 0.00866 ± 0.0047 | 0.0109 ± 0.0044
UCCUCCUACACCUUGGAUAGUAUUUAGUUA | 0.182 ± 0.026 | 0.00508 ± 0.0023 | 0.00658 ± 0.0029
UCCUGCUACAGCUAGCAAAGUAUUUAGUUA | 0.137 ± 0.012 | 0.00463 ± 0.0024 | 0.0328 ± 0.0098
UCCUCCUAGAGCUUGCAUAGUAAUUAGUUA | 0.264 ± 0.029 | 0.00317 ± 0.0031 | 0.011 ± 0.0039
UCCUGGAACAGCUUGCAUAGUUUUUAGUUA | 0.0586 ± 0.01 | 0.00493 ± 0.0022 | 0.00683 ± 0.0019
UCCUGGAUGUCGUUGCAUAGUACUUAGUUA | 0.0399 ± 0.011 | 0.00463 ± 0.0029 | 0.00365 ± 0.0035
UCCUGGAACUGCAUGCAUAGUAUUUAGUUA | 0.224 ± 0.013 | 0.00585 ± 0.0025 | 0.0126 ± 0.0039
